Records with an inconclusive call do not appear. A call without a number means that no potency is given here. Active and inactive are the calls of the source. Calls come from the whole dose curve; as a rule, active = well fitted inhibition curve with a large enough effect; inconclusive = small, poorly fitted or top-dose-only effect; inactive = flat fitted curve, though single readings scatter.
Legend:
Test in all cases: qHTS profiling for inhibitors of Plasmodium falciparum proliferation (AID 504749); note: nearly all actives have a fitted effect of over 60% in size
Settings in all cases: P. falciparum in erythrocytes, SYBR Green DNA, 72 h; series mostly up to 28.7 µM
ATS189 = tested on: ATS189
Outline: (§1)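 P. falciparum-infected erythrocytes (0.3% parasitemia, 2.5% hematocrit final) were exposed to compounds for 72 h at 37 C in 5% CO2, then lysed with SYBR Green buffer overnight at room temperature; parasite DNA fluorescence was normalized to artemisinin and DMSO controls.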

ATS95 = tested on: ATS95
Outline: as §1

C2A = tested on: C2A
Outline: as §1

CP185 = tested on: CP185
Outline: as §1

CP191 = tested on: CP191
Outline: as §1

CP192 = tested on: CP192
Outline: as §1

CP194 = tested on: CP194
Outline: as §1

CP201 = tested on: CP201
Outline: as §1

CP211 = tested on: CP211
Outline: as §1

CP203 = tested on: CP203
Outline: as §1
Potency is the fitted concentration of half-maximal effect.

Row | SMILES | Potency (ATS189) | Potency (ATS95) | Potency (C2A) | Potency (CP185) | Potency (CP191) | Potency (CP192) | Potency (CP194) | Potency (CP201) | Potency (CP211) | Potency (CP203)
1 | C[C@H](Cn1cnc2c(N)ncnc21)OCP(=O)(O)O | inactive | inactive | inactive | inactive | inactive | inactive | inactive | inactive | inactive | –
2 | Nc1cc(C(Cl)=C(Cl)Cl)c(S(N)(=O)=O)cc1S(N)(=O)=O | inactive | inactive | inactive | inactive | inactive | inactive | inactive | inactive | inactive | –
3 | Cc1nc2n(c(=O)c1CCN1CCC(c3noc4cc(F)ccc34)CC1)CCCC2 | inactive | inactive | inactive | inactive | inactive | inactive | inactive | inactive | inactive | –
4 | C[C@]12CCC(=O)C=C1CC[C@@H]1[C@H]2[C@@H](O)C[C@@]2(C)[C@H]1CC[C@]2(O)C(=O)CO | inactive | inactive | inactive | inactive | inactive | inactive | inactive | inactive | inactive | –
5 | CC1(C)CCC(C)(C)c2cc(NC(=O)c3ccc(C(=O)O)cc3)ccc21 | inactive | inactive | inactive | inactive | inactive | inactive | inactive | inactive | inactive | –
6 | CCCCN(CCCC)CCC(O)c1cc2c(Cl)cc(Cl)cc2c2cc(C(F)(F)F)ccc12 (stereo not drawn) | 5.6 nM (active) | 7.9 nM (active) | 25.1 nM (active) | 28.2 nM (active) | 12.6 nM (active) | 10.2 nM (active) | 32.2 nM (active) | 51 nM (active) | 64.2 nM (active) | –
7 | CN(C)c1ccc2nc3ccc(=[N+](C)C)cc-3sc2c1 | 79.4 nM (active) | 70.8 nM (active) | 141 nM (active) | 89.1 nM (active) | 79.4 nM (active) | 67.5 nM (active) | 75.7 nM (active) | 67.5 nM (active) | 60.1 nM (active) | –
8 | CCN(CCO)CCCC(C)Nc1ccnc2cc(Cl)ccc12 (stereo not drawn) | inactive | inactive | inactive | inactive | inactive | inactive | inactive | inactive | inactive | –
9 | CC1(C)NC(=O)N(c2ccc([N+](=O)[O-])c(C(F)(F)F)c2)C1=O | inactive | inactive | inactive | inactive | inactive | inactive | inactive | inactive | inactive | –
10 | Nc1cccc2c1CN(C1CCC(=O)NC1=O)C2=O (stereo not drawn) | inactive | inactive | inactive | inactive | inactive | inactive | inactive | inactive | inactive | –
11 | Cc1ncc([N+](=O)[O-])n1CC(C)O (stereo not drawn) | inactive | inactive | inactive | inactive | inactive | inactive | inactive | inactive | inactive | –
12 | CN(C)C(=O)COC(=O)Cc1ccc(OC(=O)c2ccc(N=C(N)N)cc2)cc1 | inactive | inactive | inactive | inactive | inactive | inactive | inactive | inactive | inactive | –
13 | COc1cc(OC)c(C(=O)CCCN2CCCC2)c(OC)c1 | inactive | inactive | inactive | inactive | inactive | inactive | inactive | inactive | inactive | –
14 | CC(C)[C@H](N)C(=O)OCCOCn1cnc2c(=O)[nH]c(N)nc21 | inactive | inactive | inactive | inactive | inactive | inactive | inactive | inactive | inactive | –
15 | C=C(c1ccc(C(=O)O)cc1)c1cc2c(cc1C)C(C)(C)CCC2(C)C | inactive | inactive | inactive | inactive | inactive | inactive | inactive | inactive | inactive | –
16 | O=C(O)c1cccnc1Nc1cccc(C(F)(F)F)c1 | inactive | inactive | inactive | inactive | inactive | inactive | inactive | inactive | inactive | –
17 | O=C(O)CCNC(=O)c1ccc(N=Nc2ccc(O)c(C(=O)O)c2)cc1 | inactive | inactive | inactive | inactive | inactive | inactive | inactive | inactive | inactive | –
18 | CN1C(C(=O)Nc2ccccn2)=C(O)c2sccc2S1(=O)=O | inactive | inactive | inactive | inactive | inactive | inactive | inactive | inactive | inactive | –
19 | c1ccc2[nH]c(-c3cscn3)nc2c1 | – | inactive | inactive | – | inactive | inactive | inactive | inactive | inactive | –
20 | Cc1c(C(=O)NN2CCCCC2)nn(-c2ccc(Cl)cc2Cl)c1-c1ccc(Cl)cc1 | – | – | – | – | 11200 nM (active) | – | 16900 nM (active) | – | – | 13500 nM (active)
21 | CC(C)(S)[C@@H](N)C(=O)O | inactive | inactive | inactive | inactive | inactive | – | inactive | inactive | inactive | –
22 | CC(C)c1ccc2oc3nc(N)c(C(=O)O)cc3c(=O)c2c1 | inactive | inactive | inactive | inactive | – | inactive | inactive | inactive | inactive | –
23 | O=C(O)c1cn(-c2ccc(F)cc2)c2cc(N3CCNCC3)c(F)cc2c1=O | inactive | – | inactive | – | inactive | inactive | – | – | – | –

Row | SMILES | Potency (ATS189) | Potency (ATS95) | Potency (C2A) | Potency (CP185) | Potency (CP191) | Potency (CP192) | Potency (CP194) | Potency (CP201) | Potency (CP211) | Potency (CP203)
24 | CCCCCCCCOc1ccccc1C(=O)Nc1ccc(C(=O)OCC[N+](C)(CC)CC)cc1 | – | 7940 nM (active) | 12600 nM (active) | 8910 nM (active) | 7940 nM (active) | – | – | – | – | –
25 | COC1=C(OC)C(=O)C(CCCCCCCCCCO)=C(C)C1=O | inactive | inactive | inactive | inactive | – | inactive | inactive | inactive | inactive | inactive
26 | CN1CCC(=C2c3ccccc3CCc3sccc32)CC1 | – | – | inactive | – | – | – | – | – | – | –
27 | Cc1cc(C2CCCCC2)n(O)c(=O)c1 | – | – | – | – | 3160 nM (active) | – | – | – | 6420 nM (active) | 6420 nM (active)
28 | CCc1nc(N)nc(N)c1-c1ccc(Cl)cc1 | inactive | inactive | inactive | inactive | – | inactive | inactive | inactive | – | inactive
29 | CN(c1nccc(=O)[nH]1)C1CCN(c2nc3ccccc3n2Cc2ccc(F)cc2)CC1 | inactive | – | inactive | inactive | inactive | inactive | – | inactive | – | –
30 | O=C(CS(=O)Cc1ccco1)NCC=CCOc1cc(CN2CCCCC2)ccn1 (stereo not drawn) | inactive | inactive | inactive | inactive | – | inactive | inactive | inactive | inactive | inactive
31 | CCCOc1ccc2nc(NC(=O)OC)[nH]c2c1 | inactive | inactive | inactive | inactive | inactive | inactive | inactive | inactive | inactive | –
32 | CCC(C)(Oc1ccc(C2(c3ccc(OC(C)(CC)C(=O)O)cc3)CCCCC2)cc1)C(=O)O (stereo not drawn) | inactive | inactive | inactive | inactive | inactive | – | inactive | inactive | inactive | inactive
33 | CC[C@]1(O)C[C@H]2CN(CCc3c([nH]c4ccccc34)[C@@](C(=O)OC)(c3cc4c(cc3OC)N(C=O)[C@H]3[C@@](O)(C(=O)OC)[C@H](OC(C)=O)[C@]5(CC)C=CCN6CC[C@]43[C@@H]65)C2)C1 | – | 2510 nM (active) | 2000 nM (active) | 1580 nM (active) | 2240 nM (active) | – | 1690 nM (active) | – | 2130 nM (active) | –
34 | CC1=C(C)C(=O)C(C(CCCCCC(=O)O)c2ccccc2)=C(C)C1=O (stereo not drawn) | – | inactive | – | inactive | inactive | inactive | – | inactive | – | –
35 | Cc1cc(=O)oc2cc(O)ccc12 | – | inactive | – | – | inactive | inactive | inactive | inactive | inactive | inactive
36 | Cc1cc(=O)c2c(O)c3c(O)cc(=O)c4c3c3c(cc(O)c1c23)C(C)(C)C=4O | 1410 nM (active) | 2000 nM (active) | 1580 nM (active) | 1580 nM (active) | 1120 nM (active) | – | 2690 nM (active) | – | – | –
37 | CCCCC(CC)COC(=O)C(C#N)=C(c1ccccc1)c1ccccc1 (stereo not drawn) | – | – | inactive | – | – | inactive | – | inactive | inactive | –
38 | O=C1CCc2ccc(OCCCCN3CCN(c4cccc(Cl)c4Cl)CC3)cc2N1 | – | – | – | – | 8910 nM (active) | inactive | inactive | inactive | inactive | inactive
39 | COCCCOc1ccnc(CS(=O)c2nc3ccccc3[nH]2)c1C (stereo not drawn) | inactive | inactive | inactive | inactive | – | inactive | – | inactive | inactive | –
40 | Cn1c(NCCN(CCO)CCCc2ccc([N+](=O)[O-])cc2)cc(=O)n(C)c1=O | inactive | inactive | inactive | inactive | – | inactive | inactive | inactive | inactive | inactive
41 | N=C(N)c1ccc2cc(OC(=O)c3ccc(N=C(N)N)cc3)ccc2c1 | – | – | – | – | 3980 nM (active) | inactive | – | – | – | –
42 | Clc1ccc(C(Cn2ccnc2)OCc2ccsc2Cl)c(Cl)c1 (stereo not drawn) | 6310 nM (active) | 7080 nM (active) | – | 7940 nM (active) | 7080 nM (active) | 16900 nM (active) | 8490 nM (active) | – | 13500 nM (active) | 4780 nM (active)
43 | COC(=O)C1=C(C)NC(C)=C(C(=O)OCCCN2CCC(c3ccccc3)(c3ccccc3)CC2)C1c1cccc([N+](=O)[O-])c1 (stereo not drawn) | 4470 nM (active) | 5010 nM (active) | 3980 nM (active) | 7080 nM (active) | 4470 nM (active) | – | 5360 nM (active) | 9530 nM (active) | 6010 nM (active) | 9530 nM (active)
44 | CCCCCCCCCCCCCCCCCCCCCCO | inactive | inactive | inactive | inactive | inactive | inactive | – | inactive | inactive | –
45 | O=C(OC1C[C@H]2CC[C@@H](C1)[N+]21CCCC1)C(O)(c1ccccc1)c1ccccc1 (stereo partly drawn) | – | – | 5010 nM (active) | 2820 nM (active) | – | 3790 nM (active) | – | – | 1900 nM (active) | –
46 | Cc1nc(Nc2ncc(C(=O)Nc3c(C)cccc3Cl)s2)cc(N2CCN(CCO)CC2)n1 | – | – | – | – | – | inactive | – | inactive | – | –

Source: PubChem BioAssay (NCATS)
